These results are taken from PubChem BioAssay (NCI).

SMILES strings stand for the structures. The panel holds about 79,000 compounds, 15% with a hit somewhere; the sample as a whole holds those more often. The source made the active and inactive calls. No stated cut-off is given here; in the data, active means growth inhibition above about 70%; inactive means the rest.

A short description of one assay: NCI Yeast Anticancer Drug Screen. Data for the mlh1 rad18 strain (AID 175). Conditions: S. cerevisiae mlh1 rad18 strain growth inhibition; at 50.0 µM (retest, dose inferred, filed as 5.0); stronger effect = higher value. A digest of the protocol:
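Inhibition values reflect reduced growth of mutant yeast versus vehicle-treated controls following compound exposure; the mutations affect DNA damage repair.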
`Cc1ccccc1N1C(=O)C(=O)c2cccc(C)c21`: the growth inhibition was 99% (active).
As to `Nc1n[nH]c(=O)c2cccnc12`, the growth inhibition is -14% (inactive).
With `CCCCNCCCNCCCNC(=O)c1csc(-c2csc(CCNC(=O)C(NC(=O)C(C)C(O)C(C)NC(=O)C(NC(=O)c3nc(C(CC(N)=O)NCC(N)C(N)=O)nc(N)c3C)C(OC3OC(CO)C(O)C(O)C3OC3OC(CO)C(O)C(OC(N)=O)C3O)c3cnc[nH]3)C(C)O)n2)n1` (stereo not given), the growth inhibition is 99% (active).
With `c1ccc(-c2ccc(-c3cnc(-c4ccc(-c5ccccc5)cc4)o3)cc2)cc1`, the growth inhibition was 64% (inactive).
In the case of `CN(C)C=Nc1ccc2nonc2c1`, the growth inhibition is 10% (inactive).
Take `COC(=O)C(CCC(=O)Cc1ccccc1)N1C(=O)c2ccccc2C1=O` (stereo not given): the growth inhibition is 89% (active).
With `O=S(=O)(Nc1ccccc1)c1ccccc1CC(O)(c1ccccc1)c1ccccc1`, the growth inhibition is 90% (active).
Still for that read-out and setting: for `O=C1OC(=O)C2C=CC=CC12` (stereo not given) the value was 2% (inactive); for `CCOC(=O)N/N=C/c1ccc([N+](=O)[O-])o1`, 78% (active); for `CN=C(N)N/N=C(\C)c1ccc2c(ccc3ccccc32)c1`, 97% (active).
Turning to `O=C(C(/C=N/C(=S)NCc1ccccc1)=C(/O)c1ccccc1)c1ccccc1`, the growth inhibition is 71% (active).
Take `Cc1nc(Nc2ccc(Cl)cc2)sc1C(=O)Nc1cccc2c(=O)[nH][nH]c(=O)c12`: the growth inhibition is 14% (inactive).
As to `Cc1c2ccccc2c(C)c2c1cc(F)c1ccccc12`, the growth inhibition is 89% (active).
`CC1=C(C(=O)Nc2ccccc2)C(c2cc(Cl)cc(Cl)c2)C(C(=O)Nc2ccccc2)=C(C)N1`: the growth inhibition is -4% (inactive).
The same measure, in the same setting: then `O=[N+]([O-])/C(Br)=C\c1ccc([N+](=O)[O-])cc1`, with 99% (active).
Consider `CC1=CC(C)(C)Nc2cc(N)ccc21`, for which the growth inhibition was -136% (inactive).
Regarding `Fc1ccc2nncc(SCc3ccccc3)c2c1`, the growth inhibition is 98% (active).
As to `CN(C)c1ccc(-c2c(C#N)c(-c3ccccc3)n(NS(=O)(=O)c3ccccc3)c(=O)c2C#N)cc1`, the growth inhibition is 31% (inactive).
For the compound `Cc1cc(N2C(=O)CCSC2=S)ccc1Cl`, the growth inhibition is 18% (inactive).
With `C=C(c1ccccc1)[P+](c1ccccc1)(c1ccccc1)c1ccccc1`, the growth inhibition is 99% (active).
Take `Cc1cc(Br)c2ccccc2c1N`: the growth inhibition is 44% (inactive).
For the compound `CC1C[N+](C)(C)C(C)C(=O)C1(c1ccccc1)c1ccccc1` (stereo not given), the growth inhibition is -4% (inactive).
Take `CC(=O)N(C1=CC(=O)c2ccccc2C1=O)c1ccc(C)cc1`: the growth inhibition was 97% (active).
Same read-out and setting: for `CC(c1ccccc1)n1c2ccccc2c2c(N)ncnc21` (stereo not given) the value was 99% (active); for `CC(=O)O/N=C1/CCC2C3CC=C4CC(OC(C)=O)CCC4(C)C3CCC12C` (stereo not given), 93% (active).
As to `c1cc(CCSSCCc2ccncc2)ccn1`, the growth inhibition is 92% (active).
As for `CC1=C(C(=O)Nc2cc(C)ccc2C)C(c2cccc([N+](=O)[O-])c2)C(C(=O)Nc2cc(C)ccc2C)=C(C)N1`, the growth inhibition was 65% (inactive).
Turning to `ClC1=CC(Cl)=C2N=C(C(Cl)(Cl)Cl)N=C3N=C(C(Cl)(Cl)Cl)N=C1N32`, the growth inhibition is 86% (active).
As to `C[n+]1c(-c2ccc(/C=N/Nc3n[nH]c(=S)n3/N=C/c3ccc(-c4cn5ccsc5[n+]4C)cc3)cc2)cn2ccsc21`, the growth inhibition was 97% (active).
Take `CC1(C)OC(=O)C(=NNc2ccccc2[N+](=O)[O-])C(=O)O1`: the growth inhibition was 7% (inactive).
In the case of `CC(CCCOC(c1ccccc1)(c1ccccc1)c1ccccc1)OC(=O)Nc1ccccc1` (stereo not given), the growth inhibition was 93% (active).
For the compound `CCN(CC)c1ccc2nc3ccc(N(CC)CC)cc3[n+](-c3ccccc3)c2c1`, the growth inhibition is 99% (active).
Turning to `CC1OC(C)C(O)C2=C1C(=O)c1ccccc1C2=O` (stereo not given), the growth inhibition is 96% (active).
Take `CCCCCCCCCCCCS(=O)(=O)CC(Br)C(=O)c1ccco1` (stereo not given): the growth inhibition is 93% (active).
Consider `NC(=O)NOCC1NC(=O)NC1=O` (stereo not given), for which the growth inhibition is 8% (inactive).
Take `O=C(O)C1C(=O)OC2CCCCC21` (stereo not given): the growth inhibition was -3% (inactive).
Take `C=CCNC(=S)N/N=C(\CCC)c1ccccn1`: the growth inhibition was 95% (active).
For `Nc1ccc2c(c1)S(=O)(=O)c1cc(N)ccc1-2`, the growth inhibition was 25% (inactive).
Same read-out and setting: for `CN1C(=O)c2cccc3cc([N+](=O)[O-])cc(c23)C1=O` the value was 53% (inactive); for `C/C(=N\NC(=S)NC12CC3CC(CC(C3)C1)C2)c1ccccn1`, 97% (active).

Still in this assay, the particulars now being: S. cerevisiae mlh1 rad18 strain growth inhibition; at 50.0 µM; stronger effect = higher value.
In the case of `Cc1ccccc1N1C(=O)C(=O)c2cccc(C)c21`, the growth inhibition was 83.1% (active).
On to `Nc1n[nH]c(=O)c2cccnc12`, for which the growth inhibition is 3.25% (inactive).
Turning to `CCCCNCCCNCCCNC(=O)c1csc(-c2csc(CCNC(=O)C(NC(=O)C(C)C(O)C(C)NC(=O)C(NC(=O)c3nc(C(CC(N)=O)NCC(N)C(N)=O)nc(N)c3C)C(OC3OC(CO)C(O)C(O)C3OC3OC(CO)C(O)C(OC(N)=O)C3O)c3cnc[nH]3)C(C)O)n2)n1` (stereo not given), the growth inhibition was 92.7% (active).
Same read-out and setting: then `c1ccc(-c2ccc(-c3cnc(-c4ccc(-c5ccccc5)cc4)o3)cc2)cc1`, with 92.8% (active); and `CN(C)C=Nc1ccc2nonc2c1`, with 0.9% (inactive).
The same measure, in the same setting: then `COC(=O)C(CCC(=O)Cc1ccccc1)N1C(=O)c2ccccc2C1=O` (stereo not given), with 88% (active); and `O=S(=O)(Nc1ccccc1)c1ccccc1CC(O)(c1ccccc1)c1ccccc1`, with 89.2% (active); and `O=C1OC(=O)C2C=CC=CC12` (stereo not given), with -12.2% (inactive).
Turning to `CCOC(=O)N/N=C/c1ccc([N+](=O)[O-])o1`, the growth inhibition is 94% (active).
Turning to `CN=C(N)N/N=C(\C)c1ccc2c(ccc3ccccc32)c1`, the growth inhibition was 91.7% (active).
As to `O=C(C(/C=N/C(=S)NCc1ccccc1)=C(/O)c1ccccc1)c1ccccc1`, the growth inhibition was 98.7% (active).
With `Cc1nc(Nc2ccc(Cl)cc2)sc1C(=O)Nc1cccc2c(=O)[nH][nH]c(=O)c12`, the growth inhibition was 89.7% (active).
Still for that read-out and setting: then `Cc1c2ccccc2c(C)c2c1cc(F)c1ccccc12`, with 93.8% (active).
Regarding `CC1=C(C(=O)Nc2ccccc2)C(c2cc(Cl)cc(Cl)c2)C(C(=O)Nc2ccccc2)=C(C)N1`, the growth inhibition was 74.1% (active).
As for `O=[N+]([O-])/C(Br)=C\c1ccc([N+](=O)[O-])cc1`, the growth inhibition was 99.5% (active).
Turning to `CC1=CC(C)(C)Nc2cc(N)ccc21`, the growth inhibition was 54.5% (inactive).
With `Fc1ccc2nncc(SCc3ccccc3)c2c1`, the growth inhibition was 95.5% (active).
Take `CN(C)c1ccc(-c2c(C#N)c(-c3ccccc3)n(NS(=O)(=O)c3ccccc3)c(=O)c2C#N)cc1`: the growth inhibition was 72.2% (active).
Still for that read-out and setting: for `Cc1cc(N2C(=O)CCSC2=S)ccc1Cl` the value was 87.5% (active).
The same measure, in the same setting: for `C=C(c1ccccc1)[P+](c1ccccc1)(c1ccccc1)c1ccccc1` the value was 99.5% (active); for `Cc1cc(Br)c2ccccc2c1N`, 90.2% (active).
On to `CC1C[N+](C)(C)C(C)C(=O)C1(c1ccccc1)c1ccccc1` (stereo not given), for which the growth inhibition is 19.1% (inactive).
On to `CC(=O)N(C1=CC(=O)c2ccccc2C1=O)c1ccc(C)cc1`, for which the growth inhibition was 58.1% (inactive).
For `CC(c1ccccc1)n1c2ccccc2c2c(N)ncnc21` (stereo not given), the growth inhibition is 91.9% (active).
Consider `CC(=O)O/N=C1/CCC2C3CC=C4CC(OC(C)=O)CCC4(C)C3CCC12C` (stereo not given), for which the growth inhibition was 77.1% (active).
Turning to `c1cc(CCSSCCc2ccncc2)ccn1`, the growth inhibition is 30.3% (inactive).
Turning to `CC1=C(C(=O)Nc2cc(C)ccc2C)C(c2cccc([N+](=O)[O-])c2)C(C(=O)Nc2cc(C)ccc2C)=C(C)N1`, the growth inhibition is 31.6% (inactive).
Regarding `ClC1=CC(Cl)=C2N=C(C(Cl)(Cl)Cl)N=C3N=C(C(Cl)(Cl)Cl)N=C1N32`, the growth inhibition was 99% (active).
As to `C[n+]1c(-c2ccc(/C=N/Nc3n[nH]c(=S)n3/N=C/c3ccc(-c4cn5ccsc5[n+]4C)cc3)cc2)cn2ccsc21`, the growth inhibition was 93.5% (active).
With `CC1(C)OC(=O)C(=NNc2ccccc2[N+](=O)[O-])C(=O)O1`, the growth inhibition was 18.1% (inactive).
Consider `CC(CCCOC(c1ccccc1)(c1ccccc1)c1ccccc1)OC(=O)Nc1ccccc1` (stereo not given), for which the growth inhibition is 81.5% (active).
In the case of `CCN(CC)c1ccc2nc3ccc(N(CC)CC)cc3[n+](-c3ccccc3)c2c1`, the growth inhibition is 98.7% (active).
Turning to `CC1OC(C)C(O)C2=C1C(=O)c1ccccc1C2=O` (stereo not given), the growth inhibition is 87.8% (active).
Take `CCCCCCCCCCCCS(=O)(=O)CC(Br)C(=O)c1ccco1` (stereo not given): the growth inhibition is 95.3% (active).
`NC(=O)NOCC1NC(=O)NC1=O` (stereo not given): the growth inhibition was -16.3% (inactive).
With `O=C(O)C1C(=O)OC2CCCCC21` (stereo not given), the growth inhibition was -2.4% (inactive).
As to `C=CCNC(=S)N/N=C(\CCC)c1ccccn1`, the growth inhibition is 47.9% (inactive).
In the case of `Nc1ccc2c(c1)S(=O)(=O)c1cc(N)ccc1-2`, the growth inhibition is -43.8% (inactive).
`CN1C(=O)c2cccc3cc([N+](=O)[O-])cc(c23)C1=O`: the growth inhibition is 56.6% (inactive).
In the case of `C/C(=N\NC(=S)NC12CC3CC(CC(C3)C1)C2)c1ccccn1`, the growth inhibition was 97.3% (active).
